Results from PubChem BioAssay (Tox21).
Records with an inconclusive call do not appear. A call without a number means that no potency is given here. Unmarked numbers belong to inactive results. Calls of active or inactive are those of the source. The call rests on the fitted dose curve; in most records, active means well fitted curve in the direction sought with a large enough effect in the repeat runs; inconclusive means weak or mixed curves; inactive means no such curve, though single readings can be large; an effect the other way counts as inactive or inconclusive.

Key:
[1] = qHTS assay to identify small molecule agonists of the RXR signaling pathway - cell viability counter screen (AID 1159529); further: nearly all actives have a fitted effect of over 50% in size; further: potency means the concentration at half of the fitted maximal effect; on activity change, negative = cytotoxicity: series mostly up to about 77 µM
Procedure, shortened: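 Cell viability is measured by CellTiter-Glo luminescence, 30 min at room temperature, in wells already read for beta-lactamase. Engineered HEK 293T cells (RXR-alpha-UAS-bla) are dosed 16 hr at 37 C. Tetraoctyl ammonium bromide serves as positive control.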

[2] = qHTS assay to identify small molecule antagonists of the retinoid acid receptor (RAR) signaling pathway - cell viability counter screen (AID 1159551); further: nearly all actives have a fitted effect of over 35% in size
Procedure, shortened: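 Seed C3RL4 cells; next day add compound, then retinol to 1 uM final; incubate 6 h at 37 C; add CellTiter-Glo; read luminescence after 30 min at RT.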

[3] = qHTS assay to identify small molecule antagonists of the retinoic acid receptor (RAR) signaling pathway (AID 1159552; further: nearly all actives have a fitted effect of over 50% in size; further: potency means the concentration at half of the fitted maximal effect)
Procedure, shortened: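 Quantitative HTS in C3RL4 RARE-luciferase reporter cells. Compounds were added with 1 uM (final) retinol; luminescence was read after 6 hr.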

[4] = qHTS assay to identify small molecule agonists of the retinoic acid receptor (RAR) signaling pathway (AID 1159553)
Procedure, shortened: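 Activation of retinol signaling was monitored via a RARE luciferase reporter in C3RL4 cells. After 6 hr compound treatment at 37 C, detection reagent was added for 30 min at room temperature before luminescence reading.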

For `CCCCC(=O)O[C@]1(C(=O)CO)[C@@H](C)C[C@H]2[C@@H]3CCC4=CC(=O)C=C[C@]4(C)[C@@]3(F)[C@@H](O)C[C@@]21C`, which Potency [1] is on record?
Its Potency is “inactive”.

And the Potency [2]?
The Potency was “inactive”.

And the Potency [3]?
The Potency was 61.1 µM (active).

What does the source list for `CCOC(=N)CC(=O)OCC`?
Potency [1]: inactive; Potency [2]: inactive; Potency [3]: inactive; Potency [4]: inactive

For `CN1C(=O)CC(C)(c2ccccc2)C1=O` (centres undefined), which Potency [1] is on record?
The Potency was “inactive”.

What about the Potency [2] of the same compound?
Its Potency is “inactive”.

And the Potency [3]?
The Potency was “inactive”.

What about the Potency [4] of the same compound?
Its Potency is “inactive”.

With `N#C[C@@H]1C[C@@H]2C[C@@H]2N1C(=O)[C@@H](N)C12CC3CC(CC(O)(C3)C1)C2` as the compound, how does the Potency [1] read?
The Potency was “inactive”.

What about the Potency [2] of the same compound?
The Potency was “inactive”.

Which Potency [1] does the source give for `O=S1OCCO1` here?
The Potency was “inactive”.

And the Potency [2]?
The Potency was “inactive”.

With `O=C(c1ccc(O)cc1)c1ccc(Cl)cc1` as the compound, how does the Potency [1] read?
The Potency was “inactive”.

And the Potency [2]?
The Potency was “inactive”.

What about the Potency [3] of the same compound?
The Potency was “inactive”.

Which Potency [1] does the source give for `CCCCCCOC(=O)CCCCCCCC(=O)OCCCCCC` here?
Its Potency is “inactive”.

What about the Potency [2] of the same compound?
The Potency was “inactive”.

For `Cc1ccc(Nc2nccc(N(C)c3ccc4c(C)n(C)nc4c3)n2)cc1S(N)(=O)=O`, which Potency [1] is on record?
The Potency was “inactive”.

What about the Potency [2] of the same compound?
Its Potency is “inactive”.

With `Cc1nccn1-c1ccc(Sc2cccc(C3(C(N)=O)CCOCC3)c2)cc1` as the compound, how does the Potency [1] read?
The Potency was “inactive”.

And the Potency [2]?
Its Potency is “inactive”.

And the Potency [3]?
Its Potency is 9.69 µM (active).

For `CCCCCCCCCCCC[N+](C)(C)CCCS(=O)(=O)[O-]`, which Potency [1] is on record?
Its Potency is “inactive”.

And the Potency [2]?
Its Potency is “inactive”.

What about the Potency [3] of the same compound?
Its Potency is “inactive”.

And the Potency [4]?
Its Potency is “inactive”.

For `CCCCCCCCCCCCCCCCBr`, which activity change, negative = cytotoxicity [1] is on record?
Its activity change, negative = cytotoxicity is 2.29% [at 15.8 µM].

What about the activity change, negative = cytotoxicity [2] of the same compound?
Its activity change, negative = cytotoxicity is 5.27% [at 19 µM].

And the activity, negative = inhibition [3]?
Its activity, negative = inhibition is -1.48% [at 19 µM].

And the Potency [4]?
Its Potency is “inactive”.

Which Potency [1] does the source give for `Nc1ccc(S(=O)(=O)O)c(N)c1` here?
The Potency was “inactive”.

What about the Potency [2] of the same compound?
Its Potency is “inactive”.

Which Potency [1] does the source give for `O=C(Nc1ccc([N+](=O)[O-])cc1)Nc1ccc([N+](=O)[O-])cc1` here?
Its Potency is 0.952 µM (active).

What about the Potency [2] of the same compound?
The Potency was “inactive”.

And the Potency [3]?
Its Potency is “inactive”.

And the Potency [4]?
Its Potency is “inactive”.

For `CCC(=O)OC/C=C/c1ccccc1`, which Potency [1] is on record?
Its Potency is “inactive”.

And the Potency [2]?
Its Potency is “inactive”.

Which results are given for `N#C/C(=C1\SCC(c2ccccc2Cl)S1)n1ccnc1` (centres undefined)?
Potency [1]: inactive; Potency [2]: inactive; Potency [3]: inactive; Potency [4]: inactive

With `CO[C@@]12[C@H](COC(N)=O)C3=C(C(=O)C(C)=C(N)C3=O)N1C[C@@H]1N[C@@H]12` as the compound, how does the Potency [1] read?
Its Potency is “inactive”.

And the Potency [2]?
The Potency was “inactive”.

And the Potency [3]?
Its Potency is 10.6 µM (active).

Which results are given for `O=C(O)C(Cc1cc(I)c(O)c(I)c1)c1ccccc1` (centres undefined)?
Potency [1]: inactive; Potency [2]: inactive; Potency [3]: inactive; Potency [4]: inactive

With `O=C(N[C@@H](c1ccccc1)[C@@H]1CCCCN1)c1cccc(C(F)(F)F)c1Cl` as the compound, how does the Potency [1] read?
The Potency was “inactive”.

And the Potency [2]?
The Potency was “inactive”.

Which results are given for `Cc1c(C(=O)NN2CCCCC2)nn(-c2ccc(Cl)cc2Cl)c1-c1ccc(Cl)cc1`?
Potency [1]: inactive; Potency [2]: inactive

With `CC1C2CC(CC2C2CCCC(O)C2)C1(C)C` (centres undefined) as the compound, how does the Potency [1] read?
The Potency was 38.9 µM (active).

With `O=Cc1c(Cl)cccc1Cl` as the compound, how does the Potency [1] read?
Its Potency is “inactive”.

And the Potency [2]?
The Potency was “inactive”.

And the Potency [3]?
The Potency was “inactive”.

What about the Potency [4] of the same compound?
Its Potency is “inactive”.

For `O=C1NCCN1`, which Potency [1] is on record?
Its Potency is “inactive”.

And the Potency [2]?
The Potency was “inactive”.

With `C=C(C)C(=O)OCCOC(=O)CC(C)=O` as the compound, how does the Potency [1] read?
Its Potency is “inactive”.

What about the Potency [2] of the same compound?
Its Potency is “inactive”.

What does the source list for `OCC1CC=CCC1` (centres undefined)?
Potency [1]: inactive; Potency [2]: inactive; Potency [3]: inactive

For `CNC(=O)N(c1ccccc1)c1ccccc1`, which Potency [1] is on record?
The Potency was “inactive”.

And the Potency [2]?
Its Potency is “inactive”.

And the Potency [3]?
The Potency was “inactive”.

What about the Potency [4] of the same compound?
The Potency was “inactive”.

For `Oc1ccc(Nc2ccccc2)cc1`, which Potency [1] is on record?
Its Potency is 30.9 µM (active).

And the Potency [2]?
Its Potency is “inactive”.

What about the Potency [3] of the same compound?
The Potency was “inactive”.

And the Potency [4]?
Its Potency is “inactive”.

What does the source list for `CCC(=O)Oc1ccc(/C(CC)=C(\CC)c2ccc(OC(=O)CC)cc2)cc1`?
Potency [1]: 54.9 µM (active); Potency [2]: inactive; Potency [3]: inactive
